Assay results from PubChem BioAssay.

test: reversal of MRP1-mediated doxorubicin resistance, pilot screen, H69AR cells, doxorubicin co-treatment (AID 601); conditions: H69AR cells + 2 uM doxorubicin, CellTiter-Glo, 72 h; measured here: viability with 2 uM doxorubicin; at 10 µM; stronger effect = lower value

| Structure (SMILES) | viability |
| --- | --- |
| Nc1nc(N2CCCCC2)nc(N(c2ccccc2)c2ccccc2)n1 | 75% |
| O=C1c2ccccc2C(Nc2cccnc2)N1Cc1ccccc1Cl (centres undefined) | 102% |
| CCN1CCN(c2nc3c(c(=O)[nH]c(=O)n3C)n2CCSc2nc3ccccc3s2)CC1 | 97.1% |
| COc1cc(C(O)c2nc3ccccc3n2C)cc(OC)c1OC (centres undefined) | 93.2% |
| CCOC(=O)N1CCC(Nc2nc3ccccc3n3cnnc23)CC1 | 81.9% |
| COc1ccc(C2C(C(C)=O)=C(C)N=c3s/c(=C/c4ccc5c(c4)OCO5)c(=O)n32)cc1 (centres undefined) | 94.4% |
| CCOC(=O)C1=C(C)N(C)C(=O)NC1c1ccccc1OC (centres undefined) | 110% |
| CCCCS(=O)(=O)NC1=NCN(CCOC(=O)c2ccccc2)CN1 | 87.6% |
| COc1ccc(-n2c(Cc3cccn3C)nnc2SCC(=O)Nc2cccc(Cl)c2)cc1 | 87.6% |
| CCC1CCCCN1C(=O)CSc1nnc(-c2ccc(OC)cc2)o1 (centres undefined) | 94.1% |
| COc1ccc(N(CC(=O)Nc2ccc3c(c2)OCO3)S(=O)(=O)c2c(C)nn(C)c2C)cc1 | 85.1% |
| CCOc1ccc(C2CC(c3ccccc3C)n3nc(N)nc3N2)cc1 (centres undefined) | 102% |
| Cc1cc(N)n2nc(-c3ccccc3)cc2n1 | 68.5% |
| CCCCCn1c(CCNC(=O)CCC)nc2ccccc21 | 82.4% |
| O=C(c1ccc2c(c1)OCCO2)N1CCCCC1 | 102% |
| O=C(NCCc1c[nH]c2ccccc12)c1cnc2n(c1=O)CCS2 | 87.1% |
| CCc1cc(=O)n2[nH]c(C)c(-c3ccccc3OC)c2n1 | 95% |
| Cc1ccc(CSc2nc3c(c(=O)[nH]2)CCC3)cc1 | 75.2% |
| CN(CCNS(=O)(=O)c1ccc2c(c1)oc(=O)n2C)Cc1ccccc1 | 87.9% |
| COc1ccc(-c2nnc(SCC(=O)NC(C)c3ccccc3)o2)cc1 (centres undefined) | 94.4% |

| Structure (SMILES) | viability |
| --- | --- |
| CCOc1ccc(Cn2nnc(C(=O)Nc3cc(C)cc(C)c3)c2N)cc1 | 78.3% |
| CCCCCn1c(CN2CCN(C(=O)c3ccco3)CC2)nc2c1c(=O)n(C)c(=O)n2C | 49.5% |
| CCN1CCN(Cc2ccc(NC(=O)Nc3ccccc3)cc2)CC1 | 89.3% |
| CCCN(CCC)C(=O)c1c(C)[nH]c(C(=O)OCC)c1C | 93.8% |
| COc1cccc(C2CC(c3c(Cl)cccc3Cl)n3nc(N)nc3N2)c1 (centres undefined) | 79.3% |
| Cc1c(C(=O)OCc2ccccc2)[nH]c2c1C(=O)CC(c1ccco1)C2 (centres undefined) | 8.71% |
| Cn1c(=O)c2c(nc(SCCOc3ccc4ccc(=O)oc4c3)n2C)n(C)c1=O | 89.6% |
| COc1ccc(NC(=O)CN(c2cc(C)cc(C)c2)S(=O)(=O)c2c(C)noc2C)cc1OC | 73.6% |
| CCOc1ccc(N2CC(C(=O)Nc3ccccc3OC)CC2=O)cc1 (centres undefined) | 86% |
| CC(C)CNc1oc(-c2ccc(F)cc2)nc1C#N | 92.5% |
| O=C(Nc1nnc(N2CCCCCC2)s1)c1cc(-c2ccc(Br)cc2)on1 | 86.4% |
| Cc1ccc(N=Cc2ccc[nH]2)c(O)c1 | 96.4% |
| CCCOC(=O)c1[nH]c2c(c1C)C(=O)CC(c1cc(OC)c(OC)c(OC)c1)C2 (centres undefined) | 64.6% |
| C=CCSc1nc2sc(C)c(C)c2c(=O)[nH]1 | 80.8% |
| O=C(c1ccc(Br)cc1)N1CCN(S(=O)(=O)c2ccccc2)CC1 | 94.9% |
| CN(C(=O)c1ccco1)c1nnc(C23CC4CC(CC(C4)C2)C3)s1 | 76.5% |
| COc1ccc(-c2nc3c(n2O)CCC/C3=N\O)cc1 | 81.5% |
| CC1CCC(NC(=O)C2(C)CCC(=O)N2Cc2cccnc2)CC1 (centres undefined) | 87.5% |
| Cc1cnc(NC(=O)CSc2nnc(COc3c(C)cccc3C)o2)s1 | 94% |
